What all share (conditions): primary human HUVEC with PBMC; actives raise or lower the signal
Assay [1] in a line: BSK_LPS_PGE2: BioMAP Diversity Plus: LPS Assay for Prostaglandin E2 (PGE2) Biomarker Activity (AID 2283082).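 As to AC50: secreted prostaglandin E2 measured by ELISA in LPS-stimulated co-culture.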 A digest of the protocol:
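ELISA read-out of PGE2 from human umbilical vein endothelial cells co-cultured with peripheral blood mononuclear cells under LPS, 24 h post-dose. Gain or loss of signal scored relative to DMSO baseline.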

Read-out in assay [2]: Macrophage colony-stimulating factor (MCSF), CSF1 (gene 1435)
Briefly: BSK_LPS_MCSF: BioMAP Diversity Plus: LPS Assay for Macrophage colony-stimulating factor (MCSF) Biomarker Activity (AID 2283083). A digest of the protocol: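 HUVEC + PBMC co-culture (human primary), 24 h post-dose; M-CSF by ELISA; gain/loss of signal fitted bidirectionally vs DMSO baseline.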

Read-out in assay [3]: Tissue Factor, F3 (gene 2152)
Description: BSK_LPS_TissueFactor: BioMAP Diversity Plus: LPS Assay for Tissue Factor Biomarker Activity (AID 2283084). A digest of the protocol: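 HUVEC/PBMC co-culture, LPS-activated; CD142 ELISA read 24 h post-dose; bidirectional curve fit vs DMSO negative control.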

Read-out in assay [4]: Tumor necrosis factor (Homo sapiens) (UniProt P01375)
Description: BSK_LPS_TNFa: BioMAP Diversity Plus: LPS Assay for Tumour Necrosis Factor alpha (TNFa) Biomarker Activity (AID 2283085).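 As to AC50: TNFa protein level quantified by ELISA in the co-culture.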 A digest of the protocol: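 HUVEC/PBMC co-culture, LPS-stimulated; 24 h post-dose; TNFa by ELISA; gain or loss of signal fitted bidirectionally vs DMSO baseline.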

Read-out in assay [5]: Vascular cell adhesion molecule 1 (VCAM1), VCAM1 (gene 7412)
Description: BSK_LPS_VCAM1: BioMAP Diversity Plus: LPS Assay for Vascular cell adhesion molecule 1 (VCAM1) Biomarker Activity (AID 2283086). The method, boiled down: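 ELISA read-out of VCAM-1 at 24 h post-dosing in an LPS-driven HUVEC/PBMC primary human co-culture; gain or loss of signal fitted bidirectionally against DMSO baseline. Cytotoxicity tracked in parallel cultures by SRB total-protein staining.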

Read-out in the next assay: CD38, CD38 (gene 952)
Description: BSK_SAg_CD38: BioMAP Diversity Plus: SAg Assay for CD38 Biomarker Activity (AID 2283087). A digest of the protocol: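 Measures CD38 on a human endothelial/PBMC co-culture driven by SEB and TSST-1, 24 h after compound exposure, using ELISA with fluorescence detection; DMSO defines baseline for bidirectional curve fitting.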

Read-out in the next assay: CD40, CD40 (gene 958)
Briefly: BSK_SAg_CD40: BioMAP Diversity Plus: SAg Assay for CD40 Biomarker Activity (AID 2283088). A digest of the protocol: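 HUVEC/PBMC co-culture, 24 h post-dose; CD40 by ELISA, fluorescence intensity; bidirectional fit vs DMSO negative control.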

Read-out in another assay: CD69, CD69 (gene 969)
Description: BSK_SAg_CD69: BioMAP Diversity Plus: SAg Assay for CD69 Biomarker Activity (AID 2283089).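 As to AC50: cell surface CD69 protein quantified by ELISA with fluorescence detection.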 The method, boiled down:
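Values derive from bidirectional fitting relative to DMSO vehicle. Cells: umbilical vein endothelium plus peripheral blood mononuclear cells, treated 24 h before fluorescent ELISA for CD69.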

Read-out in assay [6]: Monocyte Chemoattractant Protein-1 (MCP1), CCL2 (gene 6347)
Briefly: BSK_SAg_MCP1: BioMAP Diversity Plus: SAg Assay for Monocyte Chemoattractant Protein-1 (MCP1) Biomarker Activity (AID 2283090). A digest of the protocol:
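Values derive from bidirectional fitting of ELISA-measured MCP1 against DMSO controls. Readings were taken 24 h after dosing human vascular endothelial cells co-cultured with peripheral blood mononuclear cells under superantigen stimulation.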

Read-out in assay [7]: E-selectin (Homo sapiens) (UniProt P16581)
Description: BSK_SAg_Eselectin: BioMAP Diversity Plus: SAg Assay for Eselectin Biomarker Activity (AID 2283091). A digest of the protocol: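 E-selectin ELISA readout at 24 h post-dosing in human umbilical vein endothelial cell/PBMC co-culture; gain or loss of signal fitted relative to DMSO baseline.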

The source made the active and inactive calls. The calls were made as follows: active = hit-call score of the fitted dose curve at least 0.9, where 1 is the maximum; inactive = score below 0.9.

Sequence of Tumor necrosis factor (Homo sapiens) (P01375 whole entry, looked up): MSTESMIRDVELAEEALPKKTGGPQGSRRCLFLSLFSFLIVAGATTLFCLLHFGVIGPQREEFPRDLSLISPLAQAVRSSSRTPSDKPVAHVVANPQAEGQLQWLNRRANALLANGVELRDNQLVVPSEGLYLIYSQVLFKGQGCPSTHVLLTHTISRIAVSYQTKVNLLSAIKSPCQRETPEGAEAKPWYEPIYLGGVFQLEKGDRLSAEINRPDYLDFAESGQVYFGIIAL
Sequence of E-selectin (Homo sapiens) (P16581 whole entry, looked up): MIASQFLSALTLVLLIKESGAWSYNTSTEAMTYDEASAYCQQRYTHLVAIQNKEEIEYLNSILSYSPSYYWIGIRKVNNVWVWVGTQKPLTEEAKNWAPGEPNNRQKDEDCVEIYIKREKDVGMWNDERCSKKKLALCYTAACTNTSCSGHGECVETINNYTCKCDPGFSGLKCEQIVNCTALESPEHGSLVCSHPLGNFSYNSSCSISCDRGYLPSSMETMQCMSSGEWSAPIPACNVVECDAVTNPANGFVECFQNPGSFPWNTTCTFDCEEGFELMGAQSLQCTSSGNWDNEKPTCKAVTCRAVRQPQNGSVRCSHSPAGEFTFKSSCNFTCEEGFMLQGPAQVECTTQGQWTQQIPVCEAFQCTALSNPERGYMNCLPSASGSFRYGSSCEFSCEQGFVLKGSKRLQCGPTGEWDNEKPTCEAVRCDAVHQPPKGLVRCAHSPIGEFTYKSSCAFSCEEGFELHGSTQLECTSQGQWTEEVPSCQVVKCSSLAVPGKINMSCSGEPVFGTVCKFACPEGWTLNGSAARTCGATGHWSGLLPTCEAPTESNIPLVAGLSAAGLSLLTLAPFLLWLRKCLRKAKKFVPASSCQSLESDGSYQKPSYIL

`O=C(O)c1cccc(Oc2ccccc2)c1`: the outcome is “inactive” in assay [1]; “inactive” in assay [2]; “inactive” in assay [3]; “inactive” in [4]; “inactive” in [5]; “inactive” in the assay with CD38, CD38 (gene 952). Further, the outcome was “inactive” with CD40, CD40 (gene 958); “inactive” with CD69, CD69 (gene 969); “inactive” in assay [6]; “inactive” in assay [7].
Regarding `CCCN(C1CCN(C(=O)C2CCNCC2)CC1)[C@@H]1CCc2ccc(OC)cc2C1`, the outcome was “inactive” in assay [1]; “inactive” in [2]; “inactive” in assay [3]; “inactive” in [4]; “inactive” in assay [5]; “inactive” with CD38, CD38 (gene 952). Also, the outcome with CD40, CD40 (gene 958) is “inactive”; with CD69, CD69 (gene 969), “inactive”; in assay [6], “inactive”; in assay [7], “inactive”.
As for `CCCCCCc1ccc(O)cc1O`, the AC50 (as a rule, the midpoint of the concentration-response curve, whichever way the signal moves) in assay [1] was 1.38 µM (active); in assay [4], 32.6 µM (active); in assay [5], 32 µM (active); in the assay with CD38, CD38 (gene 952), 33 µM (active); with CD40, CD40 (gene 958), 30.6 µM (active); in assay [6] it was 27.6 µM (active). In addition, in assay [7], the AC50 is 33.6 µM (active). Also, the outcome in [3] was inactive.
With `Cn1c(=O)c2c(ncn2C)n(C)c1=O`, the outcome in assay [1] was “inactive”; in [2], “inactive”; in assay [3], “inactive”; in assay [4], “inactive”; in assay [5], “inactive”; with CD38, CD38 (gene 952) it was “inactive”. The outcome is “inactive” in the assay with CD40, CD40 (gene 958); “inactive” with CD69, CD69 (gene 969); “inactive” in assay [6]; “inactive” in assay [7].
For the compound `CC(C)=CCC/C(C)=C\CO`, the outcome in [1] is “inactive”; in assay [2], “inactive”; in [3] it was “inactive”; in assay [4], “inactive”; in the assay with CD38, CD38 (gene 952), “inactive”; with CD40, CD40 (gene 958), “inactive”. Moreover, the outcome with CD69, CD69 (gene 969) was “inactive”; in assay [6], “inactive”; in assay [7], “inactive”.
On to `O=c1[nH]c2ccc(S(=O)CCN3CCC(Cc4ccc(F)cc4)CC3)cc2o1` (configuration not stated), for which the outcome in [1] was “inactive”; in assay [2], “inactive”; in assay [3] it was “inactive”; in [4], “inactive”; in assay [5] it was “inactive”; with CD38, CD38 (gene 952), “inactive”. The outcome in the assay with CD40, CD40 (gene 958) was “inactive”; with CD69, CD69 (gene 969), “inactive”; in assay [6] it was “inactive”; in [7], “inactive”.
As for `CNS(=O)(=O)c1cc(C(=O)N2CCC(CCN3C4CCC3CC(n3c(C)nc5ccccc53)C4)(c3cccc(F)c3)CC2)c(Cl)cc1F` (configuration not stated), the outcome in assay [1], in [3], in assay [4] and in [7] was inactive. In addition, the AC50 in [2] was 18.3 µM (active); in assay [5] it was 5.99 µM (active); with CD38, CD38 (gene 952), 28.9 µM (active); with CD40, CD40 (gene 958), 23.2 µM (active); in the assay with CD69, CD69 (gene 969), 20 µM (active); in assay [6] it was 27.5 µM (active).
`Cc1ccc(N)cc1O`: the AC50 in [1] was 4.87 µM (active); in [7], 6.15 µM (active). Besides, the outcome was “inactive” in [2]; “inactive” in assay [3]; “inactive” in assay [4]; “inactive” in assay [5]; “inactive” in the assay with CD38, CD38 (gene 952); “inactive” in the assay with CD40, CD40 (gene 958). For the same compound, the outcome with CD69, CD69 (gene 969) was “inactive”; in assay [6], “inactive”.
On to `COc1ccc2sc(C(=O)Nc3nnn[nH]3)c(OC(C)C)c2c1`, for which the AC50 is 34.1 µM (active) in assay [1]; 14.1 µM (active) in [2]; 33.2 µM (active) in [3]; 28.9 µM (active) in [4]; 8.99 µM (active) in [5]; 16.2 µM (active) with CD38, CD38 (gene 952). In addition, the AC50 in the assay with CD40, CD40 (gene 958) was 9.27 µM (active); in the assay with CD69, CD69 (gene 969), 19.9 µM (active); in [6] it was 15.4 µM (active); in [7], 30 µM (active).
Consider `CC/C(=C\C(=N/O)C(N)=O)C(C)[N+](=O)[O-]` (configuration not stated), for which the outcome in [1] was “inactive”; in [2], “inactive”; in assay [3] it was “inactive”; in [4], “inactive”; in assay [5] it was “inactive”; in the assay with CD38, CD38 (gene 952), “inactive”. Besides, the outcome with CD40, CD40 (gene 958) was “inactive”; in the assay with CD69, CD69 (gene 969), “inactive”; in assay [6], “inactive”; in assay [7] it was “inactive”.

(Values after PubChem BioAssay (EPA / NIEHS).)
